Compound activity: PubChem, National Center for Advancing Translational Sciences (NCATS)
Sm TGR block: blocks Schistosoma mansoni thioredoxin glutathione reductase | purified TGR, DTNB reduction, TNB absorbance 405 nm | hit rate 3% among 360,000 | Potency, µM (doses to about 114 µM), inactives show at the top dose activity change, negative = inhibition, actives largely listed as inhibitors; further: potency means the concentration at half of the fitted maximal effect; nearly all actives have a fitted effect of over 60% in size
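First, TGR (20 nM dispensed) and NADPH were mixed with compound. Second, a 15 min room-temperature incubation followed. Third, further NADPH and then DTNB were added to start the reaction. Finally, TNB absorbance was monitored kinetically.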
RE007 growth inh: less growth of the S. pombe RE007 Vpr strain. S. pombe RE007 Vpr strain, BacTiter-Glo ATP luminescence, 24 h. Potency, µM (series often up to 92.2 µM), for the others: at the highest dose activity change, negative = less growth, actives largely listed as inhibitors. hit rate 0.21% among 360,000; active means well fitted falling curve with a large enough effect; inconclusive means small, poorly fitted or top-dose-only effect; inactive means no such curve, though single readings can be large or run the other way; further: potency means the concentration at half of the fitted maximal effect; nearly all actives have a fitted effect of over 50% in size
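Fission yeast strain RE007, carrying one chromosomally integrated HIV-1 vpr copy, was seeded at OD 0.01 in PMG+AL medium with 23 nL pinned compound. After 24 h at 30 °C and 99% humidity, viability was read by BacTiter-Glo luminescence.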
FMDV antiviral: blocks foot and mouth disease virus; Potency, µM (highest dose often 57.9 µM), for inactives: top-dose activity change, negative = inhibition, most hits filed as inhibitors; FMDV antiviral cell-based qHTS; hit rate 1.2% among 410,000; calls by dose curve; tested in HEK293T cells; further: read-out not given here; potency means the concentration at half of the fitted maximal effect; nearly all actives have a fitted effect of over 45% in size
FBPA Giardia inh: blocks Giardia fructose-bisphosphate aldolase activity; A8B2U2; Potency, µM (doses to about 59.6 µM), without a hit: at the top dose activity, negative = inhibition, actives largely listed as inhibitors; purified Giardia FBPA; hit rate 0.71% among 290,000; further: potency means the concentration at half of the fitted maximal effect; nearly all actives have a fitted effect of over 55% in size
Target sequence (A8B2U2 whole entry, looked up): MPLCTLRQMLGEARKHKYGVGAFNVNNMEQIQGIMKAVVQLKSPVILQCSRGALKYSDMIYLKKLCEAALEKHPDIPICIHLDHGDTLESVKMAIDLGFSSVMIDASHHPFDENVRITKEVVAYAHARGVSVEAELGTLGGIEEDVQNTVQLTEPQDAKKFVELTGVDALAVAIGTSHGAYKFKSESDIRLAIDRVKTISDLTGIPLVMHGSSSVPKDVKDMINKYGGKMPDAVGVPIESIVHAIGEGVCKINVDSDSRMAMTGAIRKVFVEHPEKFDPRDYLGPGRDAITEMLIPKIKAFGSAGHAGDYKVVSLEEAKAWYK
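40 nM FBPA preincubated 10 min at RT with compound (up to 57.5 uM final), then substrate plus GAPDH/TPI/NAD/arsenate coupling and diaphorase/resazurin added. Fluorescence read after 20 min at RT, 525/598 nm.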
HCMV antiviral: blocks human cytomegalovirus replication; HFF cells, HCMV-luciferase reporter, 72 h; active compounds read low; activity change, negative = inhibition, % at 57.5 µM; hit rate 4.5% among 410,000; in the data active means activity change below about -60%; inconclusive means no clear call, values can overlap the other calls; inactive means above about -39%
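Cell-based, HFFs, 1000 cells/well, 16 h 37C; cpds in DMSO + HCMV-luc, MOI 1 PFU/cell; 72 h 37C; OneGlo luminescence after 5 min RT; norm. to buffer vs Salinomycin 10uM.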
TbPYK inhibitor: blocks Trypanosoma brucei pyruvate kinase; Q57TT1; TbPYK enzyme, Kinase-Glo Plus ATP luminescence, 45 min; Potency, µM (doses to about 76.8 µM), inactives show at the highest dose activity, negative = inhibition, actives largely listed as inhibitors; hit rate 0.12% among 410,000; further: potency means the concentration at half of the fitted maximal effect; nearly all actives have a fitted effect of over 50% in size
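Luminescent Kinase-Glo Plus end-point after 45 min room-temperature reaction of T. brucei pyruvate kinase started with 130 uM ADP (final). Buffer TEA 50 mM pH 7.2 with KCl, MgCl2, BSA, Tween-20; titration-based qHTS with fitted concentration-effect curves.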
Starred values were filed as active, the others as inactive; ? = inconclusive; · = not tested or not shown. Compounds with a hit are over-represented: about 7.7% of the library has one in this group of screens. Unless noted, the call rests on the fitted dose curve; in most records, active means well fitted curve in the direction sought with a large enough effect; inconclusive means small, poorly fitted or top-dose-only effect, or another doubt; inactive means no such curve, though single readings can be large; an effect the other way counts as inactive or inconclusive. On the % scale 0 is the no-effect control and ±100 the full control effect.

SMILES	Sm TGR block	RE007 growth inh	FMDV antiviral	FBPA Giardia inh	HCMV antiviral	TbPYK inhibitor
COC(=O)[C@H](C)NC(=O)Nc1cccc(C(F)(F)F)c1	3.2%	1.6%	-12.6%	1.7%	27.7	-11.9%
Cc1ccc(Nc2nc(=O)c3cccnc3s2)cc1	4.8%	-5.2%	·	-24.8%	59.4	10.8%
Cc1ccc2c(c1C)NC(C)CC2C (stereo unspecified)	-9.4%	-8.0%	1.8%	-29.4%	13.0	2.9%
O=C1CC(SCCc2nc3ccccc3[nH]2)C(=O)N1c1ccc(Cl)cc1 (stereo unspecified)	?	?	-6.4%	-1.8%	-19.5	-6.3%
Cc1ccc(C2=NN(C(=O)CSc3nc4ncc(Cl)cc4[nH]3)C(c3ccco3)C2)cc1 (stereo unspecified)	14.1µM*	13.4%	-14.5%	-13.5%	11.3	1.1%
C#CCn1c(C2CC(=O)N(c3ccc(OC)cc3)C2)nc2ccccc21 (stereo unspecified)	-4.0%	·	3.3%	·	-12.5	3.5%
CC(=O)Nc1cccc(NC(=O)Nc2cccc(Cl)c2C)c1	·	11.1%	-11.8%	1.5%	-71.0*	1.0%
Cc1cc(C)n(-c2ccc(C(=O)Nc3ccc(N4CCOCC4)cc3)cc2)n1	7.2%	4.4%	3.8%	0.3%	-32.1	-3.6%
O=S(=O)(Nc1cc(Sc2ncn[nH]2)c(O)c2ccccc12)c1ccccc1	0.891µM*	?	25.1µM*	1.99µM*	-98.8*	?
Cc1ccc(CN(C)C(=O)c2cccc(S(=O)(=O)N3CCN(Cc4ccccc4)CC3)c2)o1	?	-7.1%	?	·	-5.4	0.3%
CCOc1ccccc1Nc1nc(-c2ccc(C)cc2)c(CC(=O)O)s1	39.8µM*	·	30.9%	·	63.0	-8.4%
O=C1CC2OCC=C3CN4CCC56c7cc([N+](=O)[O-])ccc7N1C5C2C3CC46 (stereo unspecified)	-4.5%	-4.1%	2.3%	-2.8%	-88.2*	-3.0%
COc1ccc(C(=O)N/N=C/c2ccc(N3CCOCC3)o2)cc1OC	7.94µM*	24.9%	-18.7%	?	-38.9	31.6µM*
O=C(OCC(=O)N1CCN(C(=O)c2ccco2)CC1)c1cc(S(=O)(=O)Nc2ccc(Cl)cc2)ccc1O	44.7µM*	-3.7%	-7.2%	11.8%	2.5	3.9%
CC(C)CN1C(=O)/C(=C/c2ccco2)NC1=S	31.6µM*	-10.0%	15.2%	?	-39.4	-19.9%
COC(=O)CCC(=O)OC1(C)C(=O)C=C2C=C(C3CC3)N(Cc3ccco3)C=C2C1=O (stereo unspecified)	31.6µM*	0.2%	-23.7%	?	-19.7	-0.6%
O=C1/C(=C/c2ccccc2F)SC(=S)N1CCC(=O)N1CCCCC1CCO (stereo unspecified)	-5.9%	-5.2%	-13.3%	·	-84.0*	-6.2%
CC(=O)c1cccc(Nc2ncnc3c2cnn3C)c1	0.0%	·	-9.3%	·	-11.6	-2.0%
c1ccc2c(-n3ccnc3)nc(-c3ccoc3)nc2c1	·	·	-0.3%	0.6%	·	·
O=C(O)CSc1cc(NS(=O)(=O)c2ccc(Br)cc2)c2ccccc2c1O	5.62µM*	-8.8%	?	7.08µM*	-31.6	?
O=C(Nc1ccc([N+](=O)[O-])c(NC(=O)C2CCCO2)c1)C1CCCO1 (stereo unspecified)	-6.7%	-1.9%	15.4%	-14.6%	-17.2	-3.1%
CC(C)NC(=O)N1CC[C@@]2(CCCN(C(=O)c3cc(C(F)(F)F)cc(C(F)(F)F)c3)C2)C1	·	·	-3.3%	7.8%	·	-5.2%
COC(=O)c1cc(CSc2nc3ccccc3c(=O)n2C)oc1C	1.4%	38.5%	?	·	-73.9*	-4.6%
COc1ccccc1[As](=O)(O)CC(O)COc1ccc(Cl)cc1Cl (stereo unspecified)	39.8µM*	·	·	7.8%	-18.0	·
C=CCc1ccccc1OCC(O)CN1CCN(c2ccccc2F)CC1 (stereo unspecified)	-25.6%	-6.9%	?	-7.5%	21.2	0.3%
SMILES	Sm TGR block	RE007 growth inh	FMDV antiviral	FBPA Giardia inh	HCMV antiviral	TbPYK inhibitor
COc1ccc(Cl)cc1NC(=O)CSc1cn(CC(=O)N2CCCCC2)c2ccccc12	7.5%	·	?	·	-71.9*	-5.4%
Oc1ccc2c(ccc3[nH]cnc32)c1	-3.9%	·	33.0%	-12.9%	-35.1	-0.3%
CC(=O)c1ccc(NC(=O)Nc2ccc3snnc3c2)cc1	1.5%	·	30.3%	·	52.9	-16.9%
CCc1ccc(/C=C/c2c[nH]c3ccccc23)[n+](CC)c1	-4.6%	?	?	-5.9%	-97.1*	-13.5%
CC1(C)CC1C(=O)Nc1ccc([N+](=O)[O-])cc1Br (stereo unspecified)	1.1%	-6.0%	1.3%	4.6%	-31.7	1.5%
CCC(=O)Nc1ccccc1-c1nc2ccccc2n(CC(=O)c2ccc(Br)cc2)c1=O	0.8%	·	-20.2%	·	2.6	-7.3%
CN(C)S(=O)(=O)c1cccc(C(=O)Nc2ccc(C(=O)Nc3cccc(S(N)(=O)=O)c3)cc2)c1	·	34.1%	-1.8%	·	17.3	-12.7%
CN(C(=O)Cn1cnc2onc(-c3ccc(F)cc3)c2c1=O)c1ccccc1Cl	5.8%	·	-11.9%	·	-6.1	-5.7%
O=C(CCl)N(c1ccc(Cl)cc1)c1c[nH]c2ccccc12	0.708µM*	11.8%	?	0.9%	-105.4*	3.0%
CCCC(=O)Nc1ccc(Oc2ccc(NC(=O)CCC)cc2)cc1	1.9%	-0.9%	-5.4%	0.5%	5.8	5.8%
O=C(Nc1ccc(OC(F)F)c(Cl)c1)C(c1ccccc1)c1ccccc1	3.2%	11.5%	39.8µM*	-6.1%	-29.8	2.0%
Cc1csc(CN(C)C(=O)CC2C(=O)NCCN2Cc2ccc(F)cc2Cl)n1 (stereo unspecified)	12.6µM*	-6.3%	-9.3%	·	-32.1	-10.9%
Cc1ccc(OCCn2c(C3CC(=O)N(Cc4ccc(F)cc4)C3)nc3ccccc32)c(C)c1 (stereo unspecified)	-13.4%	·	-28.1%	·	-91.6*	2.0%
C=CCc1ccc(OCC(O)CN2CCCCC2)c(OC)c1 (stereo unspecified)	1.1%	-10.7%	9.0%	5.0%	-11.2	5.4%
O=C(Cn1ncc2c3ccccc3n(Cc3cccc(Cl)c3)c2c1=O)N1CCCCC1	8.0%	·	-19.8%	·	-11.2	7.3%
C(=C\c1ccccc1)/CSc1nnc(-c2ccccn2)n1Cc1ccco1	35.5µM*	-18.9%	0.0%	-14.0%	-13.2	-14.5%
COc1ccc(COC(=O)C2=C(C)NC(=O)NC2c2ccc(O)c(OC)c2)cc1 (stereo unspecified)	1.7%	-23.3%	·	3.2%	-68.1*	-1.3%
Cc1cccc(CC(Cc2nc3ccccc3[nH]2)c2nc3ccccc3[nH]2)c1 (stereo unspecified)	0.5%	33.8%	?	-2.4%	-82.6*	0.7%
CN(C)S(=O)(=O)c1cccc(NC(=O)c2cccc(NS(=O)(=O)c3ccccc3)c2)c1	-8.1%	2.2%	?	-0.8%	-88.9*	3.9%
COc1cc2c(=O)c(C(=O)c3ccc(C)c(C)c3)cn(Cc3ccccc3F)c2cc1OC	4.6%	·	?	·	-71.7*	8.2%
c1ccc(Cc2nnc(Sc3ccccc3)c3ccccc23)cc1	-6.6%	-6.8%	?	0.6%	-88.3*	-0.8%
